{
  "source": "paper PMC4336329",
  "about": "(PLoS ONE, 2015)",
  "note": "The campaign covered roughly 310,000 compounds. About 14,000 (4.5%) showed an effect of 50% or more. The effect is printed as a negative number. For the sample, strong results were picked, then their nearest neighbours and some compounds at random.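 Note: peak tail current of the secondary pulse compared with the same well before compound.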",
  "data": [
    {"target": "human ether-à-go-go-related gene (hERG) potassium channel (human, UniProt Q12809)", "sequence (Q12809 whole entry, looked up)": "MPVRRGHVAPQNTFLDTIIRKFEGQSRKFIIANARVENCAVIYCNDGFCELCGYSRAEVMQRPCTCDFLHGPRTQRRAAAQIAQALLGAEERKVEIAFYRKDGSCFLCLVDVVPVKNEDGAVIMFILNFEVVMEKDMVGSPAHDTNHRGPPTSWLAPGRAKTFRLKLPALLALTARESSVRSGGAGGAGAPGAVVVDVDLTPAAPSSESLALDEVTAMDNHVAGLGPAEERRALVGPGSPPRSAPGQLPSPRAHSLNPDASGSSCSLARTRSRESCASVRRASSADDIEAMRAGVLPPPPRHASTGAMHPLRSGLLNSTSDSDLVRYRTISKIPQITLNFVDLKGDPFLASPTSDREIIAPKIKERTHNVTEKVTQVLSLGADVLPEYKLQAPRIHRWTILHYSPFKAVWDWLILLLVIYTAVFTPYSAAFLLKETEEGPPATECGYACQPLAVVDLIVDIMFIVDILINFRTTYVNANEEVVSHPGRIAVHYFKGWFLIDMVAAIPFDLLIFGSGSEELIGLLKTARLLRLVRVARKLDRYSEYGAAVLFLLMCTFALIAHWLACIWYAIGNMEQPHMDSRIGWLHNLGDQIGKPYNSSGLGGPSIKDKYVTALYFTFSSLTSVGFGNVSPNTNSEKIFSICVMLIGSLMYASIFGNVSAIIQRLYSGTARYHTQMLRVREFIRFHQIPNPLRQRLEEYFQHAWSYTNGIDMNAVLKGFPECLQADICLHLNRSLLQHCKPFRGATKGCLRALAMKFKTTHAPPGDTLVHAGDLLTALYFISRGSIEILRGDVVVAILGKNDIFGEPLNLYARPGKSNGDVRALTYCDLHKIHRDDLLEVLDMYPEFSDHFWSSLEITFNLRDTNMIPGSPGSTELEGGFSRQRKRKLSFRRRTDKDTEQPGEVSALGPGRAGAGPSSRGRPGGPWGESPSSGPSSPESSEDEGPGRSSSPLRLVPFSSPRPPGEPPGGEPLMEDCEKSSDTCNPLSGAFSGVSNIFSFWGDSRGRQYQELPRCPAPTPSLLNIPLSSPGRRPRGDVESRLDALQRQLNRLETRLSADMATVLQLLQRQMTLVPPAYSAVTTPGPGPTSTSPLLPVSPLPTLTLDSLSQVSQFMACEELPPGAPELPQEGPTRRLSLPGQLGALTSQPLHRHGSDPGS", "test": "primary screen, population patch clamp on CHO cells stably expressing hERG; higher = less effect of the substance", "units": {"hERG current change (%, negative = inhibition) at 10uM": "%"}, "values": [
      {"smiles": "CCc1ccc(-c2cc(C)no2)cc1S(=O)(=O)N1CCCN(Cc2ccc(F)cc2)C1", "hERG current change (%, negative = inhibition) at 10uM": 5.62},
      {"smiles": "COc1ccc(OCC(O)Cn2c(Br)nc3c2c(=O)[nH]c(=O)n3C)cc1", "note": "(stereo not shown)", "hERG current change (%, negative = inhibition) at 10uM": -12.6},
      {"smiles": "CC(=O)N1CCN(c2nnc(-c3ccc(C)cc3)c3ccccc23)CC1", "hERG current change (%, negative = inhibition) at 10uM": -38.6},
      {"smiles": "COc1ccc(OC)c(S(=O)(=O)N2CCC(C(=O)N3CCN(c4ccc(F)cc4)CC3)CC2)c1", "hERG current change (%, negative = inhibition) at 10uM": -78},
      {"smiles": "O=C(CCC(=O)N1CCN(Cc2ccc(F)cc2)CC1)Nc1nnc(C2CCCCC2)s1", "hERG current change (%, negative = inhibition) at 10uM": 6.92},
      {"smiles": "Cc1cc(C)cc(N(C(=O)CNC(=O)c2ccco2)C(C(=O)NC2CCCCC2)c2ccncc2)c1", "note": "(stereo not shown)", "hERG current change (%, negative = inhibition) at 10uM": -10},
      {"smiles": "Cc1ccc(-c2nn(-c3cccc(F)c3)cc2CN2CCN(c3ccccn3)CC2)o1", "hERG current change (%, negative = inhibition) at 10uM": -26.5},
      {"smiles": "O=[N+]([O-])c1ccccc1OCCCOc1cccc2cccnc12", "hERG current change (%, negative = inhibition) at 10uM": -15.3},
      {"smiles": "O=C(O)CCCC(=O)N1CCN(c2cccc(Cl)c2)CC1", "hERG current change (%, negative = inhibition) at 10uM": 2.98},
      {"smiles": "CCOCCCN(C(=O)c1snc(C(N)=O)c1N)C(C(=O)NC(C)(C)C)c1ccc(Cl)cc1", "note": "(stereo not shown)", "hERG current change (%, negative = inhibition) at 10uM": -33.1},
      {"smiles": "O=[N+]([O-])c1ccc(N2CCN(c3ccc(Cl)nn3)CC2)c(Cl)c1", "hERG current change (%, negative = inhibition) at 10uM": -23.7},
      {"smiles": "O=C(O)CC1OCC=C2CN3CCC45C6=CC(=O)C(=O)C([N+](=O)[O-])=C6NC4C1C2CC35", "note": "(stereo not shown)", "hERG current change (%, negative = inhibition) at 10uM": 10.1},
      {"smiles": "COC(=O)c1ccccc1OCCCN(C)C.O=C(O)C(=O)O", "hERG current change (%, negative = inhibition) at 10uM": -17.4},
      {"smiles": "COc1ccc(C(CNC(=O)C(C)(C)Oc2ccc(Cl)cc2)N2CCCC2)cc1", "note": "(stereo not shown)", "hERG current change (%, negative = inhibition) at 10uM": -50.1},
      {"smiles": "O=C(CCCCn1c(=O)[nH]c2ccccc2c1=O)NCc1ccc2c(c1)OCO2", "hERG current change (%, negative = inhibition) at 10uM": -6.99},
      {"smiles": "COc1ccc(C(=O)C2CCCN(Cc3cnc(C)s3)C2)c(OC)c1", "note": "(stereo not shown)", "hERG current change (%, negative = inhibition) at 10uM": -42.3},
      {"smiles": "CCCCc1cc(=O)oc2cc(OCC(=O)NC3CCN(Cc4ccccc4)CC3)ccc12", "hERG current change (%, negative = inhibition) at 10uM": -61.1},
      {"smiles": "COc1ccc(Nc2ccc([N+](=O)[O-])cc2[N+](=O)[O-])cc1", "hERG current change (%, negative = inhibition) at 10uM": -32.5},
      {"smiles": "COCCNC(=O)C(=O)N/N=C(\\C)CC(=O)Nc1cccnc1", "hERG current change (%, negative = inhibition) at 10uM": 8.89},
      {"smiles": "O=C(CSc1nc2ccccc2c(=O)n1Cc1ccco1)NCCN1C(=O)CSC1=O", "hERG current change (%, negative = inhibition) at 10uM": -61.4},
      {"smiles": "NC(=O)CSc1nnc(-c2ccncc2)n1-c1ccc(Cl)cc1", "hERG current change (%, negative = inhibition) at 10uM": -21.5},
      {"smiles": "COc1cc(NC(=O)CN(c2cc(C)cc(C)c2)S(=O)(=O)c2c(C)[nH]c(=O)[nH]c2=O)cc(OC)c1", "hERG current change (%, negative = inhibition) at 10uM": -27.8},
      {"smiles": "N#Cc1ccc(-c2ccc(OCC(=O)NCC(=O)Nc3ccc(F)c(F)c3F)cc2)cc1", "hERG current change (%, negative = inhibition) at 10uM": -7.98},
      {"smiles": "CCN(/C=N/c1sc2c(c1C#N)CCCCC2)CC", "hERG current change (%, negative = inhibition) at 10uM": 5.56},
      {"smiles": "COc1cccc(NC(=S)N(C)C2CCN(C)CC2)c1", "hERG current change (%, negative = inhibition) at 10uM": 11},
      {"smiles": "O=c1c2ccccc2ncn1-c1ccccc1[N+](=O)[O-]", "hERG current change (%, negative = inhibition) at 10uM": 11.9},
      {"smiles": "COc1cccc(/C=N/NC(=O)c2cc(-c3cccn3C)n[nH]2)c1", "hERG current change (%, negative = inhibition) at 10uM": -61.1},
      {"smiles": "COc1ccc(C2(c3ccc(OC(C)=O)cc3OC(C)=O)CC(c3ccccc3)NC(=S)N2)cc1", "note": "(stereo not shown)", "hERG current change (%, negative = inhibition) at 10uM": -50.2},
      {"smiles": "Cc1ccc(C(=O)N2CCCC(C(=O)c3ccc(Oc4ccccc4)cc3)C2)cn1", "note": "(stereo not shown)", "hERG current change (%, negative = inhibition) at 10uM": -41},
      {"smiles": "COc1ncccc1C(=O)N1CCCC(N2CCN(c3ccc(F)cc3)CC2)C1", "note": "(stereo not shown)", "hERG current change (%, negative = inhibition) at 10uM": -26.7},
      {"smiles": "CC(C)(C)c1ccc(-c2cc(C(=O)NNC(=O)Nc3ccccc3)c3ccccc3n2)cc1", "hERG current change (%, negative = inhibition) at 10uM": 13.6},
      {"smiles": "CCOCCNC(=O)c1ccc2c3c(cccc13)CC2", "hERG current change (%, negative = inhibition) at 10uM": 3.39},
      {"smiles": "Nc1c(Cl)ncnc1N/N=C/c1ccnc2ccccc12", "hERG current change (%, negative = inhibition) at 10uM": 1.91},
      {"smiles": "CCN(CC)C(=O)C1CCCN(Cc2ccc3ccccc3c2)C1", "note": "(stereo not shown)", "hERG current change (%, negative = inhibition) at 10uM": -19},
      {"smiles": "COc1ccc(N2CCN(C3CC(=O)N(C)C3=O)CC2)cc1", "note": "(stereo not shown)", "hERG current change (%, negative = inhibition) at 10uM": 17.4},
      {"smiles": "CCCC(=O)C1=C(O)C(C(=O)OC)C(C)(C)CC1=N", "note": "(stereo not shown)", "hERG current change (%, negative = inhibition) at 10uM": 19.9},
      {"smiles": "O=C(O)CSc1nc(SCc2ccccc2Cl)nc2c1CCCC2", "hERG current change (%, negative = inhibition) at 10uM": 15.4},
      {"smiles": "CCCn1nnnc1NC(=O)COc1ccc(CC)cc1", "hERG current change (%, negative = inhibition) at 10uM": -3.02},
      {"smiles": "CCCC(C)C(=O)Nc1nc(C)c(-c2csc(Nc3ccccc3OC)n2)s1", "note": "(stereo not shown)", "hERG current change (%, negative = inhibition) at 10uM": 14.5},
      {"smiles": "O=C(c1oc(=O)c2ccccc2c1-c1ccccc1)N1CCC(O)CC1", "hERG current change (%, negative = inhibition) at 10uM": -11.6},
      {"smiles": "Cc1[nH]c(-c2ccc(F)cc2)cc1C(=O)N1CCN(c2cccc(Cl)c2)CC1", "hERG current change (%, negative = inhibition) at 10uM": -12},
      {"smiles": "c1ccc2c(N3CCCCCC3)nc(-c3ccncc3)nc2c1", "hERG current change (%, negative = inhibition) at 10uM": -34.5},
      {"smiles": "COc1ccccc1CNC(=O)CNC(=O)[C@@H]1Cc2ccccc2CN1", "hERG current change (%, negative = inhibition) at 10uM": 1.14}
    ]}
  ]
}
